# Experimental data taken from PubChem BioAssay AID1508602 (The Scripps Research Institute Molecular Screening Center, 2020).
# Several values for one entry are separate records, joined by “and”; a condition that tells them apart may be missing. Equal values may be shown once. About 6,800 (1%) of roughly 650,000 compounds were called active. Cut-off read from the data, not from the text of the source: active = activation above about 4.9%; inactive = the rest. This excerpt belongs to a sample that is enriched for actives. Some compounds were tested as several samples or in several runs, with calls that do not always agree.
# Biological target: G-protein coupled receptor 151 (Homo sapiens) (UniProt Q8TDV0)
# Experiment: activates the human receptor GPR151, primary screen, cell-based, PathHunter beta-arrestin, luminescence (AID 1508602);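 note: 0% = median of compound wells and 100% = cells with positive control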
# Details: PathHunter beta-arrestin GPR151 cells, at 11.2 µM, stronger effect = higher value
# Sequence of G-protein coupled receptor 151 (Homo sapiens) (Q8TDV0 whole entry, looked up): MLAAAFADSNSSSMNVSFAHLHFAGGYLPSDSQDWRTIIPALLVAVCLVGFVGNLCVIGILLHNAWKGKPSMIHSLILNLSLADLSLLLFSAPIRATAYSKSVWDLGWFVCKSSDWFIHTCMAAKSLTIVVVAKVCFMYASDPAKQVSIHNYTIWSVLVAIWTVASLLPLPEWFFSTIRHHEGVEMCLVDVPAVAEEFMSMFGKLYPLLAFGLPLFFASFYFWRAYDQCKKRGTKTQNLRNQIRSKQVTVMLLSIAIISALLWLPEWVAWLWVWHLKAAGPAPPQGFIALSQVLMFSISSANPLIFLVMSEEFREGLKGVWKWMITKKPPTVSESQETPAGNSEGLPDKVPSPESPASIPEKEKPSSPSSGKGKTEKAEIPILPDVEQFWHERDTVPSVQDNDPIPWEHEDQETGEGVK
row,SMILES,activation
1,Cn1c2ccccc2c2nnc(SCC(=O)Nc3ccc(NC(=O)C4CC4)cc3)nc21,7.08% (active)
2,O=C1CCN(Cc2cc(F)cc(F)c2)CCN1Cc1ccc(Cl)s1,-0.0282% (inactive)
3,CCn1c(C(CC(C)C)NC(=O)C2CC2)nc2cccnc21 (centres undefined),-0.148% (inactive)
4,O=C(Nc1ccc2oc(-c3ccccc3F)nc2c1)c1cc(I)ccc1Cl,-1.58% (inactive)
5,CC(C(=O)NCCN1CCOCC1)n1c2ccccc2c2cn[nH]c(=O)c21 (centres undefined),6.21% (active)
6,Cc1ccc2c(c1)N(C(=O)Cn1cc(-c3ccccc3)c(N(C)C)n1)CCO2,-0.0851% (inactive)
7,COc1ccc(CNC(=O)NCc2ccsc2)cc1,-0.956% (inactive)
8,C=CCC(CC=C)(NC(=O)c1ccc([N+](=O)[O-])cc1)c1ccccc1,2.8% (inactive)
9,Cc1ccc(NC(=O)c2c[nH]c(=O)[nH]c2=O)cc1S(=O)(=O)N1CCCCC1,-0.749% (inactive)
10,Cc1sc2nc(CN(C(=O)C3CC3)C3CCCC3)[nH]c(=O)c2c1C,0.605% (inactive)
11,Cc1ccc(NC(=O)c2cccc(N(C)C)c2)cc1NC(=O)c1ccc(O)cc1,8.84% (active)
12,Cc1csc(NC(=O)CSc2nnc(Cc3cccn3C)n2-c2ccccc2)n1,0.245% (inactive)
13,Cc1ccc(S(=O)(=O)NCC(c2cccnc2)N2CCN(c3ccc(F)cc3)CC2)cc1 (centres undefined),4.96% (active)
14,Cc1nc(NC(=O)C23CCC(C)(C(=O)O2)C3(C)C)sc1C (centres undefined),-1.28% (inactive)
15,O=C1NC2(CCCC2)C(=O)N1Cc1nnc(-c2ccccc2Br)o1,0.439% (inactive)
16,Cc1cccc(C(=O)OCC(=O)NC(=O)NCc2ccccc2)c1C,0.774% (inactive)
17,COc1ccc2nc(/C(C#N)=C\c3cc4c(cc3OC)OCO4)[nH]c2c1,5.68% (active)
18,O=C(NCC1CCCO1)c1ccc(N2CC3CC(C2)c2cccc(=O)n2C3)c(NS(=O)(=O)c2ccc(Cl)cc2)c1 (centres undefined),-2.43% (inactive)
19,CCCCN(C)Cc1cc(Br)ccc1OC,0.319% (inactive)
20,CC(C)n1c(Nc2ccc3ncccc3c2)nc2c(N)ncnc21,0.875% (inactive)

row,SMILES,activation
1,CC1Cc2ccccc2N1S(=O)(=O)c1nnc(NC(=O)c2ccc(F)cc2)s1 (centres undefined),-0.611% (inactive)
2,CCCCC(=O)Nc1ccc(C(=O)N2CCN(c3ccccc3F)CC2)cc1,1.25% (inactive)
3,Cc1cccc(NC(=O)CN2C(=O)S/C(=C\c3ccc(Br)s3)C2=O)c1,1.12% (inactive)
4,CO[C@@H]1COC(=O)[C@@H](C)COC(=O)[C@H](C)NC(=O)C/C=C/[C@H]1C,1.97% (inactive) and 5.04% (active)
5,CCOC(=O)c1c(NC(=O)CSc2nc3ccccc3[nH]2)sc2c1CCC2,-0.467% (inactive)
6,COCCNC(=O)c1cnn2c(C)c(Cc3ccc(Cl)cc3)c(C)nc12,0.41% (inactive)
7,CCN(CC)C(=O)C1CCCN(c2cc(Nc3ccccc3)nc(N)n2)C1 (centres undefined),1.77% (inactive)
8,Cc1ccccc1-n1c(SCC#N)nc2c(sc(=S)n2-c2ccccc2C)c1=O,-0.0279% (inactive)
9,COc1cccc(/C=C/C(=O)c2cc3ccccc3oc2=O)c1,-0.0229% (inactive)
10,COc1ccc(CC(=O)Nc2ccc(-c3nnc(-c4ccccc4)o3)cc2)cc1,7.27% (active)
11,O=C(NCCc1ccc(N2CCCC2)cc1)c1ccc(F)cc1,0.277% (inactive)
12,CN(C)CCNC(=O)C(=O)NCC1OCCCN1S(=O)(=O)c1ccc(F)cc1 (centres undefined),-0.149% (inactive)
13,O=C1Cc2cc(S(=O)(=O)Nc3cccc(Cl)c3)cc3c2N1CCC3,5.26% (active)
14,COc1ccc([N+](=O)[O-])cc1NC(=O)c1cccc(Cl)c1Cl,-1.48% (inactive)
15,COC(CNC(=O)CC(NS(=O)(=O)c1ccc(C)cc1)c1ccco1)OC (centres undefined),-0.827% (inactive)
16,Nc1ccc(C(=O)Nc2nc3ccc(C(=O)N4CCCCC4)cc3s2)cc1,-0.249% (inactive)
17,CNC(=O)C(=O)NCCc1ccccc1,2.61% (inactive)
18,COCCNc1nc2nonc2nc1N(C)Cc1ccncc1C,8.73% (active)
19,COc1ccc(CCNC(=S)Nc2c(C)n(C)n(-c3ccccc3)c2=O)cc1OC,0.54% (inactive)
20,COc1ccc(-c2noc(-c3ccccc3Cl)n2)cc1,6.08% (active)

row,SMILES,activation
1,O=C(CSc1nnc(NC(=O)CCc2ccccc2)s1)NCc1ccc(F)cc1,-2.57% (inactive)
2,CCOC(=O)Cc1csc(NC(=O)c2ccc(NC(=O)CC)cc2)n1,-0.289% (inactive)
3,COc1ccc(N2C(=O)CSC2c2cccc(Cl)c2Cl)cc1Cl (centres undefined),0.734% (inactive)
4,O=C(CCCCn1c(=O)[nH]c2ccccc2c1=O)N1CCN(c2cccc(Cl)c2)CC1,-0.11% (inactive)
5,O=C(O)CCC(=O)N1N=C(c2ccc(O)cc2)CC1c1ccc(Br)cc1 (centres undefined),0.932% (inactive)
6,Cc1nn2c(N3CCNCC3)c3c(nc2c1-c1ccccc1)CCC3,-1.05% (inactive)
7,Cn1c(=O)c2cc(C(=O)NCCCN3CCCCCC3)sc2c2ccccc21,0.856% (inactive)
8,CCOC(=O)c1c(-c2ccc([N+](=O)[O-])cc2)csc1NC(=O)c1ccccc1,-1.07% (inactive)
9,Cc1ccccc1NC(=O)Nn1cnnc1,-0.0585% (inactive)
10,CCCNc1ncnc2c1nc(Nc1cccc(N(C)C)c1)n2C(C)C,-1% (inactive)
11,COc1cc(Nc2ccnc(Nc3ccncc3)n2)cc(OC)c1OC,1.57% (inactive)
12,CC(=O)c1cccc(-c2cc(C(=O)Nc3ccc(N4CCOCC4)cc3)ccn2)c1,1.66% (inactive)
13,O=C(NCCOc1ccccc1)c1cnc(N2CCN(c3ccccn3)CC2)s1,7.58% (active)
14,CCN(CC)S(=O)(=O)c1ccc(C)c(NS(=O)(=O)c2cccc(C#N)c2)c1,5.51% (active)
15,CCc1nnc(NC(=O)CSc2nc(C)cc(C)n2)s1,-1.16% (inactive)
16,CC(=O)N1CCc2c(sc(NC(=O)CCS(=O)(=O)c3ccccc3)c2C#N)C1,-0.234% (inactive)
17,Cc1c(C)c2ccc(O)c(I)c2oc1=O,0.449% (inactive)
18,COc1ccc(C(=O)COC(=O)c2ccc3ccccc3n2)c(OC)c1,-0.989% (inactive)
19,Cc1cccc(N(C)C(=O)C2CCCN(S(=O)(=O)c3c(C)noc3C)C2)c1 (centres undefined),0.213% (inactive)
